This is an account of results in PubChem BioAssay AID743279 (National Center for Advancing Translational Sciences (NCATS), 2014).

About 17,000 (4.7%) of roughly 360,000 compounds were called active. Roughly 5% stayed inconclusive and do not appear here. This excerpt belongs to a sample that is enriched for actives. Unmarked numbers belong to inactive results. No stated cut-off is given here; in the data, active means activity change below about -50%; inconclusive means mostly about -30% to -49%; inactive means weaker than that.
On the % scale 0 is the no-effect control and ±100 the full control effect.

The nature of the assay: qHTS for Inhibitors of Inflammasome Signaling: IL-1-beta AlphaLISA Primary Screen. As to conditions: THP-1 LPS/ATP IL-1B secretion, 16 h; at 57.5 µM, stronger effect = lower value. From the text:
Inflammasomes are a set of intracellular multi-protein complexes that enable autocatalytic activation of inflammatory caspases and drive the innate immune response to counter harmful agents. […] A qHTS assay, based on AlphaLISA technology, was developed to screen the Molecular Libraries Small Molecule Repository (MLSMR) to look for novel inflammasome inhibitors. The assay detects IL-1B using AlphaLISA anti-IL-1B acceptor and donor beads. A decreased emission signal, indicating reduced IL-1B secretion, is the desired outcome for this assay. NIH Chemical Genomics Center [NCGC] NIH Molecular Libraries Probe Centers Network [MLPCN] MLPCN Grant: MH095513 Assay Provider: Shyam Biswal Ph.D., Johns Hopkins University Immunity. 2012 Jul 27;37(1):85-95. PMID: 22819042 [2] Curr Pharm Des. 2012;18(16):2320-8. PMID: 22390695
Three microliters containing 3000 THP-1 cells were dispensed into the wells of solid, white, tissue culture treated Greiner 1,536-well plates. Library compounds and positive control, Glyburide, were pin-transferred (23 nL) by a Kalypsys pin-tool equipped with a 1,536-pin array, resulting in final compound concentration ranges of 2.5 nM to 57.5 uM. After 1 hr of cell culture incubation (37 °C, 5% CO2), 1 microL of 1 microg/mL lipopolysaccharide (250 ng/mL, final) and 5 mM ATP (1.25 mM, final) were added to stimulate the cells. After 16 hr of cell culture incubation with the compounds, 1.5 uL of anti-IL-1B acceptor beads (6 ug/mL, final) and biotinylated antibody (0.6 nM, final) were added to the plate, followed by a 1 hr incubation at ambient temperature. To detect the secreted IL-1B, 1.5 uL of AlphaLISA SA-Donor beads (24 ug/mL, final) were added, followed by 30 min of incubation in the dark at ambient temperature. The AlphaLISA signal was read by a PerkinElmer EnVision plate reader with an ultrasensitive luminescence detector and 1536 Plate HTS AlphaScreen aperture (excitation of 680nm and emission of 615nm).
Turning to `CCn1c(SCC(=O)N2CCCC2=O)nc2ccccc21`, the activity change is -4.32%. Consider `C=CCNc1cnn(-c2ccc(C)cc2)c(=O)c1Cl`, for which the activity change was -16.2%. As for `CSCCC(=O)N1CCCC(CNC(=O)c2ccccc2Cl)C1` (stereo not drawn), the activity change is 27.1%. `CC(=O)N1c2ccc(S(=O)(=O)N3CCCC(C(=O)NCc4ccc(Cl)cc4)C3)cc2CC1C` (stereo not drawn): the activity change is -22.7%.

Regarding `COc1ccc(C(=O)COC(=O)CN2C(=O)C3CC=CCC3C2=O)c(OC)c1` (stereo not drawn), the activity change is -15.2%.

As to `COc1ccc(CNC(=O)CN2C(=O)NC3(CCCc4sccc43)C2=O)cc1` (stereo not drawn), the activity change was 8.42%. With `CCCCn1c(-c2cccc(C)c2)nc2cc3[nH]c(=O)c(C(C)C)nc3cc21`, the activity change is -61% (active). As to `CC(C)n1c(NCc2c[nH]c3ccccc23)nc2ccccc21`, the activity change was -81.7% (active). Take `Fc1ccc(-c2ccc(NCCN3CCOCC3)nn2)cc1`: the activity change was -8.39%. On to `Cc1nc2ccccc2c(-c2ccccc2)c1C(=O)c1ccccc1`, for which the activity change was 29.5%.

In the case of `COc1ccc(-n2ncc3c2CC(C)(C)CC3NC(=O)CCc2c(C)noc2C)cc1` (stereo not drawn), the activity change result is “inactive”. With `CCCCc1ccc(NC(=O)NCc2cccnc2)cc1` the figure was -8.19%. In the case of `CCOC(=O)C1=C(C)N(C[C@@H]2CC[C@@H](Cc3ccc(-c4ccccc4)cc3)O2)C(=O)NC1c1ccc([N+](=O)[O-])cc1` (stereo partly drawn) it was -63.7% (active). For `CC(NC(=O)COC(=O)Cn1cc(C(F)(F)F)ccc1=O)c1ccccc1` (stereo not drawn), the activity change is -0.662%.

Consider `O=C1[C@H]2[C@@H](c3ccc(C(F)(F)F)cc3)N[C@]3(CCCN(Cc4ccc(Br)cc4)C3=O)[C@H]2C(=O)N1Cc1ccccc1`, for which the activity change was -13.1%. For `Cc1ccccc1C1=N/C(=C/c2cccnc2)C(=O)O1`, the activity change is 38.6%. In the case of `COc1cccc(NC(=O)CN(C)C(=O)/C=C/c2cn(-c3ccccc3)nc2-c2cccs2)c1`, the activity change was -24.8%. Take `COc1ccc(-c2[nH]nc3c2C(c2ccncc2)C(C#N)=C(N)O3)cc1` (stereo not drawn): the activity change was 0%. In the case of `CN1CCC(N(C)C(=O)c2ccc(Cl)c(S(=O)(=O)Nc3ccc(Cl)cc3)c2)CC1` it was -20%; in that of `CCCN(CCC)c1nc2c(C)cccn2c(=O)c1/C=C1/SC(=S)N(Cc2ccco2)C1=O`, 8.74%. For the compound `CCN(CC)CCN(C(=O)c1cc(Cl)sc1Cl)c1nc2cc3c(cc2s1)OCO3`, the activity change was 0%. In the case of `Cc1ccc2nc(SCC(=O)NC3CCCC3)[nH]c2c1` it was -11.8%; in that of `O=C(CCCN1C(=O)/C(=C/c2cccs2)SC1=S)Nc1ccc(O)cc1`, -71.2% (active); in that of `O=[N+]([O-])c1ccc(C(S(=O)(=O)Cc2ccccc2)S(=O)(=O)Cc2ccccc2)cc1`, -14.4%.

With `CCCCNC(=O)N1CCCC(N(C)CCc2ccc(OC)c(OC)c2)C1` (stereo not drawn), the activity change was 1.87%. Regarding `O=C(N[C@@H](Cc1c[nH]c2ccccc12)C(=O)O)OCC1c2ccccc2-c2ccccc21`, the activity change is 4.34%. As for `COc1ccc(/C=C/C(=O)c2cc(Br)ccc(=O)c2O)cc1`, the activity change is -2.15%.

`O=C(NC1CC1)C(Cc1ccccc1)NS(=O)(=O)c1ccccc1F` (stereo not drawn): the activity change is 20.4%. Turning to `CC1(C(=O)Nc2cccc(Oc3ccccc3)c2)CCN1Cc1ccccc1Cl` (stereo not drawn), the activity change is -0.171%. With `CCOc1ccc(C(=O)Nc2c3c(nn2-c2ccccc2)CS(=O)(=O)C3)cc1` the figure was 12.2%; with `O=C(COC(=O)CCc1c[nH]c2ccccc12)Nc1cccc(Cl)c1`, 8.98%. Take `CN1OC[C@@H]2CN(C(=O)c3ccc(-c4ccccc4)cc3)[C@H](c3ccc(-c4cccc(F)c4)cc3)C[C@@H]21`: the activity change is 56.8%.

`CC(=O)Nc1c(-c2ccc(C)cc2)nc2ccc(Cl)cn12`: the activity change is 13.6%.

As to `NC(N)=N/N=C/c1ccc(OCc2ccc(Cl)cc2Cl)cc1`, the activity change was -97.9% (active). In the case of `O=S(=O)(NCCc1csc(-c2ccccc2)n1)c1cccnc1` it was 41.8%; in that of `CC(=O)NCc1ccc(-c2csc(NC(=O)CCCc3nc4ccccc4c(=O)[nH]3)n2)cc1`, -3.36%. With `Cn1c(NCc2cccnc2)nc2cc(-c3ccc(F)cc3)sc2c1=O`, the activity change is 4.79%.

For the compound `CCc1nc2c(OCCOc3ccc(F)cc3)cccn2c1N(C)C(=O)c1ccccc1F`, the activity change is -11.7%. In the case of `CCCNC(=O)C1(C)CCN(Cc2csc(-c3ccc(Cl)cc3)n2)C1` (stereo not drawn) it was -26.3%; in that of `Cc1onc(C(=O)NCc2ccc(F)cc2)c1[N+](=O)[O-]`, 10%; in that of `CCOC(=O)C1=C(O)/C(=C/c2cc(C)n(-c3ccccc3)c2C)N=C1C`, -9.27%. For `N#Cc1ccc(-c2ccc3nccn3c2)cc1`, the activity change is 13.1%.

In the case of `CCCn1c(N)c(C(=O)CSc2nnc(Cc3cccs3)n2C2CC2)c(=O)[nH]c1=O`, the activity change is -3.66%. Take `CCN(CC)CCNC(=O)Cn1cnc2sc(C)c(S(=O)(=O)N3CCOCC3)c2c1=O`: the activity change is 14.7%. In the case of `CCOC(=O)N1CCC(NC(=O)Cn2cc3c(n2)CCCCC3)CC1` it was 2.25%; in that of `CCOC(=O)c1cc(C)nc(S(C)(=O)=O)c1C#N`, -106% (active). On to `S=C(NCC1COc2ccccc2O1)Nc1ccc(Br)cc1` (stereo not drawn), for which the activity change was 0%. For the compound `COC(=O)[C@]12CCCCC=C1N(Cc1ccco1)C(=O)[C@H](CC(=O)NCC1CCCCC1)C2`, the activity change was -8.27%. As to `COc1ccccc1CNC(=O)Cn1c(=O)oc2cc(Cl)ccc21`, the activity change was -3.46%.

In the case of `CCOc1ccc(C(=O)Nc2ccncc2)cc1`, the activity change is -73.6% (active). In the case of `Cc1ccsc1C(=O)OCC(=O)c1cc(C)n(CC2CCCO2)c1C` (stereo not drawn) it was 33.5%; in that of `CCC(C)CN1C(=O)CSCC1(C)C(=O)NCc1ccccc1` (stereo not drawn), -5.63%. With `CC1=NNC(=O)C1CCC(=O)N/N=C(\C)c1ccc(Cl)cc1` (stereo not drawn) the figure was 6.73%.

Take `C#CCN(C[C@H]1[C@H](OC(=O)NC2CCCC2)[C@H](OC(=O)NC2CCCC2)C[C@H]2C(=O)N(c3ccccc3)C(=O)[C@@H]12)S(=O)(=O)c1ccc(C)cc1`: the activity change was -9.89%. Turning to `CC(=O)Nc1cccc(-c2csc(Nc3cccc(C)n3)n2)c1`, the activity change was -56.6% (active).

As to `Cc1ccc(CS(=O)Cc2ccc(C(=O)N3CCOCC3)o2)cc1` (stereo not drawn), the activity change was 41.9%. Take `O=S(=O)(Nc1ccc(O)c2ccccc12)c1ccc(OC(F)(F)F)cc1`: the activity change is -70.3% (active). In the case of `Cc1ccccc1OS(=O)(=O)c1cccc([N+](=O)[O-])c1` it was 27.3%; in that of `CCNC(=O)C1CCCN(C(=O)c2ccc(OC)cc2OC)CC1` (stereo not drawn), 5.59%. Regarding `COc1cccc2cc(C(=O)NCc3ccc(C)cc3)c(=N)oc12`, the activity change is -59.4% (active). In the case of `CCOC(=O)C1CCCN(C(=O)c2cccc3ccccc23)CC1` (stereo not drawn) it was 61.7%. On to `CN(C)CCNC(=O)/C(=C/c1cccc([N+](=O)[O-])c1)NC(=O)c1ccccc1`, for which the activity change was -4.01%. Turning to `O=C(NCc1cccnc1)C(=O)Nc1nc(-c2ccccc2)cs1`, the activity change is 17.3%. In the case of `Cc1cccc(C)c1NC(=O)C(c1ccc(C(F)(F)F)cc1)n1c(=O)c(-c2ccco2)nc2ccccc21` (stereo not drawn), the activity change was -1.25%. In the case of `COc1cc(N/C=C2\CC(=O)NC(C)=C2C#N)cc(OC)c1OC` it was 18.8%; in that of `CCOc1ccc(Br)cc1S(=O)(=O)Nc1cccc(S(=O)(=O)N(CC)CC)c1`, -3.12%; in that of `Cc1ccc2nc(NC(=O)CSc3nc(=O)n(CCCN(C)C)c4c3CCC4)sc2c1`, -21.5%.

Turning to `COc1cc(SC#N)ccc1N=Cc1c(C)[nH]n(-c2ccc(C)cc2)c1=O`, the activity change was -83.8% (active). Regarding `COC1=CC(=O)OC(c2ccc(OC)cc2)C1` (stereo not drawn), the activity change was -17.1%. Regarding `Cc1ccc(NC(=S)NC(=O)c2ccc(-c3ccccc3)cc2)c(C)c1`, the activity change was -50.2% (active).

For `CC(C)C1Cc2[nH][nH]c(=O)c2C(c2ccc(Cl)cc2)O1` (stereo not drawn), the activity change is 0.108%.

Regarding `CCCCCCNS(=O)(=O)c1ccccc1Br`, the activity change was 14%. With `CC(C)Oc1ccc(CCc2n[nH]c(=S)n2Cc2ccccc2)cc1` the figure was 16.3%; with `COc1ccc(C(C(=O)NCc2ccccc2)N(Cc2cccs2)C(=O)c2cnccn2)cc1` (stereo not drawn), 3.36%; with `O=C(OCc1ccc(-c2ccccc2)cc1)c1cccc(O)c1`, -71.1% (active). As for `Cc1ccc2sc(N(CCN(C)C)C(=O)/C=C/c3cccs3)nc2c1C`, the activity change was 6.57%. In the case of `CCOC(=O)Nc1ccc(NC(=O)OCC)cc1` it was 0.929%. As to `CCOP(=O)(OCC)C(Cc1ccccc1)N=C(c1ccccc1)c1ccccc1` (stereo not drawn), the activity change is -2.56%. In the case of `CCOC(=O)N1CCN(C(=O)C[C@@H]2C[C@@]3(C(=O)OC)CC(C)(C)CC=C3N(Cc3ccco3)C2=O)CC1` it was 5.52%. On to `CCOc1c(Br)cc(/C=C2\C(=O)N(CCC#N)N=C2C)cc1OC`, for which the activity change was -62.4% (active). On to `OC[C@@H]1CN(Cc2ccc(F)cc2)C[C@H](n2cnc3c(NC4CCCC4)ncnc32)O1`, for which the activity change was 0%. As for `Cc1cccc(C)c1NC(=O)CN(C)C(=O)CCC(=O)c1ccccc1`, the activity change is -6.47%. Consider `Cc1cccc(-n2c(=O)c3c(C)c(C)sc3n(CC(N)=O)c2=O)c1`, for which the activity change is 16.6%.
